# Where “and” joins values, the source holds several entries; their conditions need not be identical. Equal entries are not always repeated. Results filed as inconclusive are left out. Entries that show only a call come without a potency. The source holds several records for some structures; these can differ, active in one and inactive in another. Calls of active or inactive are those of the source. The call rests on the fitted dose curve; in most records, active means well fitted curve in the direction sought with a large enough effect; inconclusive means small, poorly fitted or top-dose-only effect, or another doubt; inactive means no such curve, though single readings can be large; an effect the other way counts as inactive or inconclusive.
# Tests used:
# [1] = biological target: Glutathione peroxidase 1 (Homo sapiens) (UniProt P07203); experiment: Primary qHTS Assay for Inhibitors of Recombinant Selenoprotein Glutathione Peroxidase 1 (GPX1) (AID 1845191); settings: recombinant GPX1, GR-coupled NADPH fluorescence, 15 min; series mostly up to 48.8 µM; further: nearly all actives have a fitted effect of over 65% in size; further: potency means the concentration at half of the fitted maximal effect
# Outline: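 GPX1 10 nM, GR 100 nM, GSH 1 mM, NADPH 0.5 mM, CHP 0.5 mM (final). 30-min cpd preincubation, RT. Ex340/Em450 read t=0, t=15 min.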
# [2] = biological target: Phospholipid hydroperoxide glutathione peroxidase GPX4 (Homo sapiens) (UniProt P36969); experiment: Primary qHTS Assay for Inhibitors of Recombinant Selenoprotein Glutathione Peroxidase 4 (GPX4) (AID 1845192); settings: recombinant GPX4, GR-coupled NADPH fluorescence, 15 min; series mostly up to 50 µM; further: nearly all actives have a fitted effect of over 65% in size; further: potency means the concentration at half of the fitted maximal effect
# Outline: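 qHTS, GR-coupled: GPX4 200 nM + cpd 30 min RT → GSH 1 mM, NADPH 0.5 mM, GR 100 nM → CHP 0.5 mM start; fluor 340/450 at t0 and t15 min; no-enzyme wells as control.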
# [3] = biological target: Luciferin 4-monooxygenase (Photinus pyralis) (UniProt P08659); experiment: Primary firefly luciferase (FLuc) qHTS assay for identification of artifact compounds. (AID 1845220); settings: purified firefly luciferase, luminescence, 5 min; series mostly up to 54.1 µM; further: nearly all actives have a fitted effect of over 60% in size
# Outline: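 In this counter-screen for luciferase artifacts, test compounds met substrate (10 uM each luciferin and ATP) before 10 nM enzyme started the reaction. Light output was measured 5 min later.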
# [4] = Primary fluorescence-based thiol-reactive (MSTI) qHTS assay for identification of artifact compounds. (AID 1845221); settings: MSTI thiol-reactivity probe, 1 h; series mostly up to 53.8 µM;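 further: thiol-reactive compounds lower the probe fluorescence signal; nearly all actives have a fitted effect of over 65% in size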
# Outline: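 Reactivity toward the thiol probe MSTI (4 uM) is scored by fluorescence at Ex/Em 525/598 nm after 1 h at room temperature. Acetyl-MSTI and MSTI define the activity scale.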
# [5] = tested on: Nanoluciferase (engineered Oplophorus gracilirostris luciferase); experiment: Primary Nanoluciferase (NLuc) qHTS assay for identification of artifact compounds. (AID 1845222); settings: NLuc-conditioned medium, Nano-Glo luminescence, 5 min; series mostly up to 54.1 µM;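 further: NLuc secreted into diluted conditioned medium of S16 cells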
# Outline: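 Using secreted nanoluciferase in S16 culture medium (0.22 um filtered, 1:55 dilution), compounds were preincubated 15 min at RT. Signal was generated with Nano-Glo reagent (1:100) over 5 min.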
# [6] = Quantitative High-Throughput drug screen in 47 multiple myeloma cell lines against the NCATS MIPE library collection: Delta47_JCRB cell viability assay (AID 1918925; further: nearly all actives have a fitted effect of over 45% in size; further: potency means the concentration at half of the fitted maximal effect); settings: Delta47 myeloma viability, CellTiter-Glo ATP, 48 h; series mostly up to 45.8 µM
# Outline: (§1)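 Myeloma cells (500 per well) were exposed to MIPE 4.0 compounds by pin transfer and incubated 48 hours at 37C, 5% CO2. Viability was read as ATP by CellTiter-Glo luminescence, normalised to DMSO (100%) and media-only (0%) wells.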
# [7] = Quantitative High-Throughput drug screen in 47 multiple myeloma cell lines against the NCATS MIPE library collection: EJM_DSMZ cell viability assay (AID 1918926; further: nearly all actives have a fitted effect of over 30% in size; further: potency means the concentration at half of the fitted maximal effect); settings: EJM myeloma cell viability, CellTiter-Glo ATP, 48 h; series mostly up to 45.8 µM
# Outline: as §1
# [8] = Quantitative High-Throughput drug screen in 47 multiple myeloma cell lines against the NCATS MIPE library collection: AMO1_DSMZ cell viability assay (AID 1918927; further: nearly all actives have a fitted effect of over 30% in size; further: potency means the concentration at half of the fitted maximal effect); settings: AMO1 myeloma cells viability, CellTiter-Glo ATP luminescence, 48 h; series mostly up to 45.8 µM
# Outline: as §1
# [9] = Quantitative High-Throughput drug screen in 47 multiple myeloma cell lines against the NCATS MIPE library collection: ARP1_JJKsccF8 cell viability assay (AID 1918928; further: nearly all actives have a fitted effect of over 40% in size; further: potency means the concentration at half of the fitted maximal effect); settings: ARP1 myeloma cells viability, CellTiter-Glo ATP, 48 h; series mostly up to 45.8 µM
# Outline: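 500 cells/well; MIPE 4.0 library pinned in; 48 h, 37 °C, 5% CO2; CellTiter-Glo ATP luminescence. Controls: DMSO = 100% viability, medium only = 0%.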
# [10] = Quantitative High-Throughput drug screen in 47 multiple myeloma cell lines against the NCATS MIPE library collection: ARD_JJKsccE7 cell viability assay (AID 1918929; further: potency means the concentration at half of the fitted maximal effect); settings: ARD myeloma cell line viability, CellTiter-Glo, 48 h; series mostly up to 45.8 µM
# Outline: as §1
# [11] = Quantitative High-Throughput drug screen in 47 multiple myeloma cell lines against the NCATS MIPE library collection: Karpas620_DSMZ cell viability assay (AID 1918959); settings: Karpas620 myeloma viability, CellTiter-Glo ATP luminescence, 48 h; series mostly up to 45.8 µM; further: nearly all actives have a fitted effect of over 30% in size
# Outline: (§2)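 Relative luminescence from CellTiter-Glo served as the viability signal, referenced to DMSO-treated (100%) and cell-free medium (0%) controls. Treatment lasted 48 hours at 37C with 500 cells per well.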
# [12] = Quantitative High-Throughput drug screen in 47 multiple myeloma cell lines against the NCATS MIPE library collection: FR4_PLB cell viability assay (AID 1918924; further: nearly all actives have a fitted effect of over 35% in size; further: potency means the concentration at half of the fitted maximal effect); settings: FR4_PLB myeloma cells viability, CellTiter-Glo ATP, 48 h; series mostly up to 45.8 µM
# Outline: as §2
# [13] = Primary redox qHTS assay for identification of artifact compounds. (AID 1845223); settings: Amplex Red/HRP redox cycling with DTT, fluorescence; series mostly up to 53.8 µM
# Outline: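 Redox-cycling detection via DTT (250 uM final) oxidation coupled to Amplex Red (25 uM)/HRP (250 mU/mL) in HBSS. 15 min preincubation plus 30 min after DTT, room temperature. Ex/Em 525/598 nm; 4-parameter Hill fit against DMSO and 10 uM DA3003.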
# Sequence of Phospholipid hydroperoxide glutathione peroxidase GPX4 (Homo sapiens) (P36969 whole entry, looked up): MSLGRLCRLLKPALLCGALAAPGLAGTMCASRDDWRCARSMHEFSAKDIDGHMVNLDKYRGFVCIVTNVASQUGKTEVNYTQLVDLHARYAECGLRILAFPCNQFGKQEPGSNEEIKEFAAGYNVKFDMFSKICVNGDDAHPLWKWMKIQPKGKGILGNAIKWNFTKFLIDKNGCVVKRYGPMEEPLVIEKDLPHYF
# Sequence of Glutathione peroxidase 1 (Homo sapiens) (P07203 whole entry, looked up): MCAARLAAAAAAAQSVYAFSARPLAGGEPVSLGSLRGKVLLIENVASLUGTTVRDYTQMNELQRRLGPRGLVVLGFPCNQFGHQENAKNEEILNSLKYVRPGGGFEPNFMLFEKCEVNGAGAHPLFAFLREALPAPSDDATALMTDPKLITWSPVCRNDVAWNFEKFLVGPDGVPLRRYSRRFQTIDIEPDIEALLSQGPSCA
smiles,measurement,setting,value
O=c1oc2ccccc2c(O)c1Cc1c(O)c2ccccc2oc1=O,Potency,[1],inactive
same,Potency,[2],inactive
COP(=S)(OC)Oc1cc(Cl)c(Cl)cc1Cl,Potency,[1],inactive
same,Potency,[2],inactive
C[C@]12CC[C@@H]3c4ccc(OC(=O)N(CCCl)CCCl)cc4CC[C@H]3[C@@H]1CC[C@@H]2OP(=O)(O)O,Potency,[1],inactive
same,Potency,[2],inactive and 12.6 µM (active)
same,outcome,[3],inactive
same,outcome,[4],inactive
same,outcome,[5],inactive
same,Potency,[6],inactive
same,Potency,[7],inactive
same,Potency,[8],inactive
same,Potency,[9],inactive
same,Potency,[10],inactive
same,Potency,[11],inactive
CN1C(=O)NC(=O)C(C)(C2=CCCCC2)C1=O (configuration not stated),Potency,[1],inactive
same,Potency,[2],inactive
C[C@@H]1CC2=CC(=O)CC[C@@H]2[C@H]2CC[C@@]3(C)[C@@H](CC[C@]3(C)O)[C@@H]21,Potency,[1],inactive
same,Potency,[2],inactive
C[C@]12CC[C@H]3[C@@H](CCC4=CC(=O)CC[C@@H]43)[C@@H]1CC[C@@H]2OC(=O)CCc1ccco1,Potency,[1],inactive
same,Potency,[2],inactive
CCOP(=S)(OCC)Oc1ccc2c(C)c(Cl)c(=O)oc2c1,Potency,[1],inactive
same,Potency,[2],inactive
CN1C(=O)COc2c(C(=O)NC3CN4CCC3CC4)cc(Cl)cc21 (configuration not stated),Potency,[1],inactive
same,Potency,[2],inactive
same,Potency,[12],inactive
same,Potency,[6],inactive
same,Potency,[7],inactive
same,Potency,[11],inactive
C[C@]12CC[C@H]3[C@@H](CC[C@@]45O[C@H]4C(O)=C(C#N)C[C@]35C)[C@H]1CC[C@H]2O,Potency,[1],inactive
same,Potency,[2],inactive
same,Potency,[7],inactive
same,Potency,[8],inactive
same,Potency,[9],inactive
same,Potency,[11],inactive
Oc1ccc(Cl)cc1,Potency,[1],inactive
same,Potency,[2],inactive
COP(=S)(OC)Oc1ccc(S(=O)(=O)N(C)C)cc1,Potency,[1],inactive
same,Potency,[2],inactive
CNC(C)(C)Cc1ccccc1,Potency,[1],inactive
same,Potency,[2],inactive
C[C@]12Cc3cn[nH]c3C[C@@H]1CC[C@@H]1[C@@H]2CC[C@@]2(C)[C@H]1CC[C@]2(C)O,Potency,[1],inactive
same,Potency,[2],inactive
C=CCN1C[C@H](C)N([C@H](c2ccc(C(=O)N(CC)CC)cc2)c2cccc(OC)c2)C[C@H]1C,outcome,[1],inactive [at 9.52 µM]
same,"activity change, negative = inhibition",[2],-0.741% [at 9.73 µM] (inactive)
same,outcome,[3],inactive [at 11.6 µM]
same,"activity change, negative = thiol reactive",[4],24.3% [at 11.5 µM] (inactive)
same,"activity, negative = inhibition",[5],1.52% [at 11.6 µM] (inactive)
same,redox activity (% of DA3003),[13],9.33% [at 11.5 µM] (inactive)
CCOC(=O)CC(SP(=S)(OC)OC)C(=O)OCC (configuration not stated),Potency,[2],inactive
O=c1c(C2CC(c3ccc(-c4ccc(Br)cc4)cc3)Cc3ccccc32)c(O)sc2ccccc12 (configuration not stated),Potency,[1],22.7 µM (active)
same,Potency,[2],inactive
O=C(Nc1ccc(Br)cc1)c1cc(Br)cc(Br)c1O,Potency,[2],inactive
COc1cc(OC)c(OC)cc1C=O,Potency,[12],inactive
same,Potency,[6],inactive
same,Potency,[7],inactive
same,Potency,[8],inactive
same,Potency,[9],inactive
same,Potency,[10],inactive
same,Potency,[11],inactive
NC(=O)c1cc([N+](=O)[O-])cc([N+](=O)[O-])c1,Potency,[1],inactive
same,Potency,[2],inactive
CC(C)C[C@H](CN)CC(=O)O,Potency,[1],inactive
same,Potency,[2],inactive
same,Potency,[12],inactive
same,Potency,[6],inactive
same,Potency,[7],inactive
same,Potency,[8],inactive
same,Potency,[9],inactive
same,Potency,[10],inactive
same,Potency,[11],inactive
O=C(O)CCCc1ccc(N(CCCl)CCCl)cc1,Potency,[1],inactive
same,Potency,[2],inactive
same,Potency,[7],inactive
same,Potency,[8],inactive
same,Potency,[10],inactive
same,Potency,[11],inactive
C[C@](O)(CS(=O)(=O)c1ccc(F)cc1)C(=O)Nc1ccc(C#N)c(C(F)(F)F)c1,Potency,[1],inactive
same,Potency,[2],inactive
same,Potency,[12],14.8 µM (active)
same,Potency,[6],0.372 µM (active)
same,Potency,[7],0.372 µM (active)
same,Potency,[8],0.662 µM (active)
same,Potency,[9],18.7 µM (active)
same,Potency,[10],1.05 µM (active)
C[C@@H](N)[C@@H](O)c1ccccc1,Potency,[2],inactive
O=[N+]([O-])O[C@H]1CO[C@H]2[C@@H]1OC[C@H]2O[N+](=O)[O-],Potency,[1],inactive
same,Potency,[2],inactive
Clc1ccc(C(c2ccc(Cl)cc2)C(Cl)(Cl)Cl)cc1,Potency,[1],inactive
same,Potency,[2],inactive
Nc1ccc([As](=O)(O)O)cc1,Potency,[1],inactive
same,Potency,[2],inactive
c1ccc2c(c1)sc1ccccc12,Potency,[1],inactive
same,Potency,[2],inactive
COP(=S)(OC)SCN1C(=O)c2ccccc2C1=O,Potency,[2],inactive
CC(C)(C)NCC(O)c1cc(Cl)c(N)c(C(F)(F)F)c1 (configuration not stated),Potency,[1],inactive
same,Potency,[2],inactive
COP(=S)(OC)Oc1ccc(SC)c(C)c1,Potency,[1],inactive
same,Potency,[2],inactive
CC(=O)OCC1=C(C(=O)O)N2C(=O)[C@@H](N)[C@H]2SC1,Potency,[1],12.8 µM (active)
same,outcome,[3],inactive
same,outcome,[5],inactive
C[N+]1(CCF)[C@@H]2CC[C@H]1CC(OC(=O)C(O)(c1ccccc1)c1ccccc1)C2 (some centres not stated),Potency,[1],inactive
same,Potency,[2],inactive
C[C@]12CC[C@@H]3c4ccc(OC(=O)N(CCCl)CCCl)cc4CC[C@H]3[C@@H]1CC[C@@H]2O,Potency,[1],inactive
same,Potency,[2],inactive
C[C@]12CCC(=O)C=C1CC[C@@H]1[C@@H]2CC[C@]2(C)C(=O)CC[C@@H]12,Potency,[1],inactive
same,Potency,[2],inactive
COc1cccc(C(=O)CCN[C@@H](C)[C@H](O)c2ccccc2)c1,Potency,[1],inactive
same,Potency,[2],inactive
C=C(C)[C@H]1CN[C@H](C(=O)O)[C@H]1CC(=O)O,Potency,[1],inactive
same,Potency,[2],inactive
